Bioassay records as filed in PubChem.
Only some compounds are listed: those with a hit (about 3.5% of all), similar ones and a draw of the others.
Pf apPOL block: Pf-apPOL inhibitors, biochemical, fluorescence; Plasmodium falciparum apicoplast DNA polymerase (apPOL); Recombinant Pf-apPOL, molecular beacon fluorescence, 1.5 h; inhibition, % at 10 µM; actives 0.25% (n = 210,000); AID 1794808, 2022
mHTT CaM bind: mutant huntingtin-calmodulin interaction inhibitors – biochemical, AlphaScreen, primary screen; P42858; AlphaScreen His-mHTT/GST-CaM binding, luminescence; inhibition, % at 15 µM; actives 3.6% (n = 190,000);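 also: 0% = both proteins with DMSO and 100% = one protein alone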
Numbers without * were called inactive; . = no result given; ! = not active in a repeat. Rule as the data show it: active = inhibition above about 50%; inactive = the rest.

SMILES	Pf apPOL block	mHTT CaM bind
Cc1ccc2c(c1)C1=C(C(c3ccccc3F)O2)C(c2ccccc2)n2ncnc2N1 (centres undefined)	-4	8
COc1ccccc1NC(=O)CN1CCC2(CC1)N=C(c1cccc(C)c1)C(=O)N2	4	50*
CC(C)COC(=O)C1C2C=CC3(CN(C4CCCCC4)C(=O)C13)O2 (centres undefined)	-1	-25
CCCC(=O)Nc1ccc(O)c(C(=O)CC2OC(=O)c3ccccc32)c1 (centres undefined)	-4	5
COc1ccc(N=Cc2ccc(Cl)cc2)cc1Cl	-3	19
Cc1ccc(N2CCN(C(C)C(=O)NCc3cccnc3)CC2)cc1C (centres undefined)	3	34
COc1ccc(NC(=O)N2CCC3(C2)C(=O)Nc2ccccc23)cc1 (centres undefined)	1	1
Cc1sc(C(=O)N2CCCC2)c2ncnc(NCc3ccc(F)cc3)c12	-3	0
COc1cc(OC)cc(C(=O)N2CCC3(CC2)Nc2cccnc2NC3=NC2CCCC2)c1	-5	26
COc1cc(Cl)cc(/C=C2\C(=O)NN(c3cccc(Cl)c3)C2=O)c1O	0	58*
COc1ccc(OCCCC(=O)NC2CCCC2)cc1	2	-8
CC(C)(C)c1cc(-c2cc(C(C)(C)C)c(O)c(C(C)(C)C)c2)cc(C(C)(C)C)c1O	-5	.
CCOc1cc(/C=C2\C(=O)NN(c3cccc(Br)c3)C2=O)cc(Cl)c1OCC	-4	98*
CCn1ccc2sc(C)c(C(=O)N3CCN(c4ccccc4F)CC3)c2c1=O	-4	41
CCOC(=O)c1cccc(NC(=O)N2CCC3(CC2)Nc2cc(F)ccc2-n2cccc23)c1	-2	68*
Cc1cccnc1N(C(=O)c1ccccc1F)C(=O)c1ccccc1F	0	5
Cn1cc(CC(=O)NCc2cccc(F)c2)c2cccnc21	2	-10
CN(C)c1ccc(/C=C2\C(=O)Nc3ccc(Br)cc32)cc1	-34	99*
CCCC1CCC2(CCCN2CCOC(=O)Nc2ccc(Br)cc2)CC1 (centres undefined)	-10	96*
Cn1c(SCC(=O)c2ccc(O)cc2)nnc1-c1ccco1	-3	-1
Cc1nc2sc3c(=O)[nH]nnc3c2c(C)c1Cl	-9	25
O=C(c1cc(C2CC2)[nH]n1)N1CCc2nc3cc(-c4ccccc4Cl)[nH]n3c(=O)c2C1	26	59*
O=C1CCN(Cc2ccc(O)cc2)CCN1[C@H](CO)Cc1ccccc1	-1	-4
CCc1ccc(-c2csc(N3C(=O)C4C5CCC(C5=C(C)C)C4C3=O)n2)cc1 (centres undefined)	-4	5
CC(=O)Nc1cc(C(=O)NCC(C)C)c2ccc(C)nc2c1	18	21
SMILES	Pf apPOL block	mHTT CaM bind
Cc1ccc(C2=NN3C(C2)c2ccccc2OC3c2ccccc2)o1 (centres undefined)	-8	30
COc1ccc(S(=O)(=O)NCc2ccc3c(c2)OCO3)cc1OC	-3	4
COc1ccc(N2C[C@H](C)[C@@H](CC(=O)Nc3ccc(Br)cc3)C2=O)cc1	0	-5
Oc1c(C(Nc2ccccn2)c2ccc(Cl)cc2)ccc2cccnc12 (centres undefined)	4	100*
CCCS(=O)(=O)Nc1cccn2nc(CC)nc12	-10	11
Cc1ccc2c(c1)N(S(=O)(=O)c1ccc3[nH]c4c(c3c1)CCCC4)CCO2	0	42
O=C(c1ccc(Sc2cccc(Cl)c2)c([N+](=O)[O-])c1)N1CCC2(CC1)OCCO2	-8	60*
O=C(Nc1ccc(F)cc1F)c1cc(I)ccc1Cl	3	-3
COc1ccccc1NC(NC(=O)c1cccc([N+](=O)[O-])c1)C(Cl)(Cl)Cl (centres undefined)	1	47
Cc1cc(Br)ccc1NC(=O)CCN1C(=O)c2ccccc2C1=O	4	2
COc1ccccc1NC(=O)c1c(NC(=O)Cc2ccccc2)sc2c1CCC2	-4	-2
Oc1ccc(F)cc1C1=NNC(c2ccc3c(c2)OCCO3)C1 (centres undefined)	1	39
COc1ccc(S(=O)(=O)N=C2C=C(Nc3cccc(C)c3)C(=O)c3ccccc32)cc1	-16	91*
COc1ccccc1C(=O)NCC1Cc2cccc(F)c2O1 (centres undefined)	-3	-10
OCCn1c(-c2ccc(I)cc2)csc1=Nc1cccc(Cl)c1	4	80*
O=C(OCc1cn([C@H]2C[C@H](c3ccccc3)N(CC3CCCCC3)C[C@@H]2O)nn1)c1ccccc1	-1	-4
Cc1ccc(Nc2nc(-c3ccc(O)c(O)c3)cs2)nc1	-4	79*
CC1=Nc2cc(C(=O)NCCCN3CCC(C)CC3)ccc2Sc2ccc(Cl)cc21	-16	53*
COc1ccc(OC)c(CN2C(=O)CCC2(C)C(=O)NC2CCCC2)c1 (centres undefined)	-6	1
CCOC(=O)CC(=O)CSc1nc2sc(C)cc2c(=O)n1C	-16	-16
Cc1nnc(N2C(=O)C(O)=C(C(=O)c3ccco3)C2c2cccc([N+](=O)[O-])c2)s1 (centres undefined)	-5	1
Cc1ccc(-c2ccc(=O)n(CCCNS(=O)(=O)c3ccc(F)cc3F)n2)cc1	-9	15
Cn1c(=O)c2c(SCC(=O)Nc3ccc(OC(F)(F)F)cc3)ccnc2n(C)c1=O	-3	-3
Cc1cc(C)n2nc(SCc3c(F)cccc3Cl)nc2n1	-8	14
CCOC(=O)C1CCc2sc(NC(=O)c3n[nH]c4ccccc34)nc21 (centres undefined)	9	98*
SMILES	Pf apPOL block	mHTT CaM bind
O=S(=O)(c1ccc2[nH]c3c(c2c1)CCCC3)N1CCc2ccccc21	-3	78*
CC1(C)CC(=C2C(=O)c3ccccc3C2=O)C=C2c3ccccc3C(=O)C21 (centres undefined)	0	65*
O=C(CSc1ncccn1)Nc1nccs1	-1	-17
CCC1CN2C=NC(N3CCN(C(=O)Nc4cccc(F)c4C)CC3)=CC2=N1 (centres undefined)	-5	0
CC(C)CC(NC(=O)CN1C(=O)c2ccccc2C1=O)c1ccccc1 (centres undefined)	-5	2
COc1ccc([C@H]2CN(c3ccc(OC)cc3)C(=O)[C@@H]2CC(=O)Nc2ccc(Br)cc2)cc1	-4	55*
CSc1ccccc1Sc1cc(C(=O)NCc2ccco2)c2ccccc2n1	-24	9
O=C(Cc1ccc([N+](=O)[O-])cc1)Nc1cc(C(F)(F)F)ccc1Cl	2	.
O=c1oc2c(-c3ccccc3[N+](=O)[O-])cc(O)cc2s1	43	61*
Cc1ccc(C2=NN(C(=O)CN3CCCCC3)C(c3cccn3C)C2)cc1C (centres undefined)	-2	91*
O=C(NC1CCCCC1)C1CCc2nc(N3CCCCC3)ncc2C1 (centres undefined)	-5	3
O=C1N=C(N2CCOCC2)S/C1=C\c1cccs1	6	-5
O=[N+]([O-])c1ccc(S(=O)(=O)n2cccn2)cc1	13	8
CCN1C(=O)/C(=c2/sc3nc4ccccc4n3c2=O)c2ccccc21	6	-3
CN(C)c1ccc(-c2nc3n(n2)C(c2ccc(F)cc2)C2=C(CCCC2=O)N3)cc1 (centres undefined)	-2	51*
